# Assay results taken from the supplement of paper PMC3545927.
# The list shows a part of the results. The hit rate among all sequences tested is not known here.
# Target: furin, P09958
# Assay: furin cleavage Z-score vs untreated control; higher = more cleavage, active = 3.5 or more, inactive = 1 or less, 8 variable residues between constant flanks
# How it was run: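 The cleavage Z-score was derived for purified furin acting on 8-mer peptides held on magnetic beads and fused to a cDNA oligonucleotide. Digests lasted 7.5, 15 or 30 min at 1:10 enzyme:substrate in 50 mM HEPES pH 7.5 with CaCl2 and NaCl. Sequencing counts of released DNA, log-transformed against furin-free reactions, were lowess-adjusted and scaled by median absolute deviation.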
# Sequence of furin, P09958 (P09958 whole entry): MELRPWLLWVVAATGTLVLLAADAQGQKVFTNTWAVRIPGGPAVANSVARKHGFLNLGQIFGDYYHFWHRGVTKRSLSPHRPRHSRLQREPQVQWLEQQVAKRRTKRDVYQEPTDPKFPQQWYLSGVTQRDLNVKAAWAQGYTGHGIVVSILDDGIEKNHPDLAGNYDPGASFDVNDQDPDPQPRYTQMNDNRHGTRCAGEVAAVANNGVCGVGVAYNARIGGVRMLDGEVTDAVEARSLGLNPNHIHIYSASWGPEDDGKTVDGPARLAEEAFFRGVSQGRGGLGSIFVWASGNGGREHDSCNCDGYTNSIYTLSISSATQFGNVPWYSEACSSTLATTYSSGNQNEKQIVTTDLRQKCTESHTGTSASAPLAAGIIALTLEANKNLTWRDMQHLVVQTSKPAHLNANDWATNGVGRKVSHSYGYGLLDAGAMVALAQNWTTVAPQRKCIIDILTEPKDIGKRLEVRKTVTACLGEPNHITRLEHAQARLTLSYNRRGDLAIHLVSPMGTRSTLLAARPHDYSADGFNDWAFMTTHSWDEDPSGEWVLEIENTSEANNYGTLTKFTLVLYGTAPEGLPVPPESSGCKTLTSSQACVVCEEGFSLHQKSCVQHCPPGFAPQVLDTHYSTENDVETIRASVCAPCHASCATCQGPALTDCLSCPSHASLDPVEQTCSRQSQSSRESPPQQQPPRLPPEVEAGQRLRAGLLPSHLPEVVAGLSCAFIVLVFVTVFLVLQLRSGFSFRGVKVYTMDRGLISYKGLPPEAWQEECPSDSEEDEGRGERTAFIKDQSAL
Sequence,furin cleavage Z-score (7.5 min),furin cleavage Z-score (15 min),furin cleavage Z-score (30 min)
CAEVVTSTQVAGNASASA [HC2242],0.0534 (inactive),-0.769 (inactive),-0.513 (inactive)
CAMEECSQMLAGNASASA [HC1746],0.461 (inactive),-0.78 (inactive),0.807 (inactive)
CAEVVTTTWVAGNASASA [HC156],0.967 (inactive),0.111 (inactive),0.291 (inactive)
CASCLTVPASAGNASASA [HC252],-0.0568 (inactive),-0.538 (inactive),-1.9 (inactive)
CAINFRDKRSAGNASASA [FS-667],10.5 (active),11.5 (active),8.52 (active)
CASCLRHKRSAGNASASA [FS-716],4.23 (active),3.94 (active),4 (active)
CAQESQKKRSAGNASASA [FS-1474],-0.591 (inactive),-0.0857 (inactive),0.142 (inactive)
CATEKRKKRSAGNASASA [FS-879],10.8 (active),10.5 (active),9.01 (active)
CAIERRKKRSAGNASASA [FS-1341],11.5 (active),11.5 (active),10.3 (active)
CAMEECSKHLAGNASASA [HC1734],0.481 (inactive),1.71,-0.626 (inactive)
CAVVCCLMSYAGNASASA [HC104],-0.57 (inactive),-0.101 (inactive),-0.447 (inactive)
CAEPVVCCSMAGNASASA [HC2139],0.036 (inactive),-1.42 (inactive),1.07
CAVLDSHYQDAGNASASA [HC1400],-0.288 (inactive),-1.98 (inactive),0.522 (inactive)
CATEHRVCRSAGNASASA [FS-508],3.96 (active),5.27 (active),4.89 (active)
CAIERVHKRSAGNASASA [FS-1342],6.81 (active),7.58 (active),7.96 (active)
CASDDRLCRSAGNASASA [FS-1484],-0.386 (inactive),0.196 (inactive),-1 (inactive)

Sequence,furin cleavage Z-score (7.5 min),furin cleavage Z-score (15 min),furin cleavage Z-score (30 min)
CAEYVEIRQVAGNASASA [HC1205],-0.199 (inactive),-0.194 (inactive),1.29
CARPEKSVNKAGNASASA [FS-1759],-1.61 (inactive),0.261 (inactive),-0.528 (inactive)
CARTARSTNKAGNASASA [FS-2094],5.26 (active),7.87 (active),5.51 (active)
CARTARAWGKAGNASASA [FS-3102],-0.427 (inactive),0.174 (inactive),1.29
CARAARGTSPAGNASASA [FS-2633],-0.591 (inactive),-1.01 (inactive),1.21
CARTARSEEDAGNASASA [FS-3103],-1.19 (inactive),-0.787 (inactive),0.992 (inactive)
CAFTAAVTSPAGNASASA [HC1057],-0.794 (inactive),-0.905 (inactive),-0.554 (inactive)
CARTARAVSPAGNASASA [FS-2611],5.89 (active),8.14 (active),7.16 (active)
CARFARHVSPAGNASASA [FS-2138],10.5 (active),9.18 (active),9.56 (active)
CALKAKLMPQAGNASASA [HC1158],1.55,0.58 (inactive),-1.58 (inactive)
CAVVCGSMSYAGNASASA [HC82],-0.0603 (inactive),-1.58 (inactive),0.38 (inactive)
CALRYRHKRIAGNASASA [FS-1541],6.08 (active),8.2 (active),8.94 (active)
CALRDYIPRIAGNASASA [FS-1464],-0.691 (inactive),-1.05 (inactive),-0.313 (inactive)
CARFHRACRLAGNASASA [FS-1257],-0.645 (inactive),-0.00567 (inactive),-0.322 (inactive)
CALRYRHKRLAGNASASA [FS-1542],9.71 (active),11.6 (active),9.65 (active)
